Measured values published in PubChem BioAssay (NCATS).
“And” between values parts separate entries of the source, which are not always exact repeats. Equal values may be shown once. Records with an inconclusive call do not appear. Entries that show only a call come without a potency. Values without a mark were called inactive. The source made the active and inactive calls. Unless noted, calls follow the shape of the dose curve; as a rule, active = well fitted curve in the direction sought with a large enough effect; inconclusive = small, poorly fitted or top-dose-only effect, or another doubt; inactive = no such curve, though single readings can be large; an effect the other way counts as inactive or inconclusive.

What was measured:
[1] = target: Calcium and integrin-binding protein 1 (Homo sapiens) (UniProt Q99828); assay: Primary qHTS for Identification of Calcium Integrin Binding Protein 1 (CIB1) Competitor (AID 1508620); conditions: CIB1-GST / FITC-alphaIIb peptide fluorescence polarization; series mostly up to 114 µM;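 also: GST tagged CIB1 binding a fluorescein labelled alphaIIb integrin peptide tracer; top concentration of the series differs between compounds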
Procedure, shortened: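 CIB1-GST (1 uM final) and compound incubated 15 min at room temperature before adding FITC-alphaIIb peptide tracer (100 nM final). Competition for binding read by fluorescence polarization (ex 480, em 540) after another 15 min at room temperature.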

[2] = Primary qHTS for inhibitors of nuclear receptor binding SET domain protein 2 (NSD2) in an isogenic RCH-ACV NSD2 p.E1099K mutant (9B) (AID 1645876); conditions: RCH-ACV (leukaemia line) NSD2 E1099K (9B) viability, CellTiter-Glo, 72 h; series mostly up to 44.9 µM; also: nearly all actives have a fitted effect of over 70% in size; also: potency is read from the fitted curve at half-maximal effect
[3] = target: Cytochrome P450 2D6 (Homo sapiens) (UniProt P10635); assay: Cytochrome P450 family 2 subfamily D member 6 (CYP2D6) small molecule antagonists: luciferase biochemical (cell-free) qHTS assay (AID 1645840; active = well fitted curve in the direction sought with a large enough effect in the repeat runs; an effect the other way counts as inactive or inconclusive; also: nearly all actives have a fitted effect of over 55% in size; also: potency is read from the fitted curve at half-maximal effect); conditions: P450-Glo CYP2D6 enzyme, luciferin luminescence, 1 h; series mostly up to 57.4 µM
Procedure, shortened: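 P450-Glo CYP2D6 system: proluciferin substrate converted by enzyme to luciferin, read by luminescence proportional to activity. Enzyme-substrate mix with compound 10 min at room temperature, then NADPH regeneration 1 h before detection reagent.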

[4] = target: Cytochrome P450 2C9 (Homo sapiens) (UniProt P11712); assay: Cytochrome P450 family 2 subfamily C member 9 (CYP2C9) small molecule antagonists: luciferase biochemical (cell-free) qHTS assay (AID 1645842; active = well fitted curve in the direction sought with a large enough effect in the repeat runs; an effect the other way counts as inactive or inconclusive; also: nearly all actives have a fitted effect of over 55% in size; also: potency is read from the fitted curve at half-maximal effect); conditions: P450-Glo CYP2C9 enzyme assay, luciferin luminescence; series mostly up to 57.4 µM
Procedure, shortened: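 P450-Glo CYP2C9 system: proluciferin substrate with enzyme in mix containing 0.4% BSA, 10 min at room temperature, then NADPH regeneration solution added and incubated 1 h at 37C. Detection reagent stopped reaction; luminescence read after 20 min as RLU.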

[5] = target: Cytochrome P450 3A4 (Homo sapiens) (UniProt P08684); assay: Cytochrome P450 family 3 subfamily A member 4 (CYP3A4) small molecule antagonists: luciferase qHTS assay (AID 1645841; active = well fitted curve in the direction sought with a large enough effect in the repeat runs; an effect the other way counts as inactive or inconclusive; also: nearly all actives have a fitted effect of over 45% in size); conditions: P450-Glo CYP3A4 enzyme assay, luciferin luminescence; series mostly up to 57.4 µM
Procedure, shortened: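 Luminescent CYP3A4 activity readout: compounds plus enzyme-substrate mix 10 min at room temperature, reaction started with NADPH regenerating system for 1 h, stopped with detection reagent, read after 20 min. Ketoconazole served as control.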

Calcium and integrin-binding protein 1 (Homo sapiens), sequence (Q99828 whole entry, looked up): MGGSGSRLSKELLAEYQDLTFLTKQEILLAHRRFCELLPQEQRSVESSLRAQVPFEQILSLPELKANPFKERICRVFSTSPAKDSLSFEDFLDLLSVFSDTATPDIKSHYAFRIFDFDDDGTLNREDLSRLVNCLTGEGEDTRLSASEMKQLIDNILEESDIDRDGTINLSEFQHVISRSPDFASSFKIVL
Cytochrome P450 2D6 (Homo sapiens), sequence (P10635 whole entry, looked up): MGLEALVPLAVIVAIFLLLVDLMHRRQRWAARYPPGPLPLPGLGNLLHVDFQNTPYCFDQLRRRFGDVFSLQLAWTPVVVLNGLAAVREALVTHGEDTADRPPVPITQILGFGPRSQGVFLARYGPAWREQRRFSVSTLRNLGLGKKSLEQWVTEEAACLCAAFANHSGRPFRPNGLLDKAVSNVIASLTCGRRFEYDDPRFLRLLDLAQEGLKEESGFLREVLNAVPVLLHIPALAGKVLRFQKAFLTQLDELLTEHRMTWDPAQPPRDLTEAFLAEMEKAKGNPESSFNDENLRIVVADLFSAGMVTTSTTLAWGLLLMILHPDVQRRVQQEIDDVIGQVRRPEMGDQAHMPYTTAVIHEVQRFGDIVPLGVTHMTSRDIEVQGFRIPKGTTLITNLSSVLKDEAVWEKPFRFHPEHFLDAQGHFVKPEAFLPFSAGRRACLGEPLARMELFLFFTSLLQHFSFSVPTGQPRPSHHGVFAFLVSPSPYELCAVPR
Cytochrome P450 2C9 (Homo sapiens), sequence (P11712 whole entry, looked up): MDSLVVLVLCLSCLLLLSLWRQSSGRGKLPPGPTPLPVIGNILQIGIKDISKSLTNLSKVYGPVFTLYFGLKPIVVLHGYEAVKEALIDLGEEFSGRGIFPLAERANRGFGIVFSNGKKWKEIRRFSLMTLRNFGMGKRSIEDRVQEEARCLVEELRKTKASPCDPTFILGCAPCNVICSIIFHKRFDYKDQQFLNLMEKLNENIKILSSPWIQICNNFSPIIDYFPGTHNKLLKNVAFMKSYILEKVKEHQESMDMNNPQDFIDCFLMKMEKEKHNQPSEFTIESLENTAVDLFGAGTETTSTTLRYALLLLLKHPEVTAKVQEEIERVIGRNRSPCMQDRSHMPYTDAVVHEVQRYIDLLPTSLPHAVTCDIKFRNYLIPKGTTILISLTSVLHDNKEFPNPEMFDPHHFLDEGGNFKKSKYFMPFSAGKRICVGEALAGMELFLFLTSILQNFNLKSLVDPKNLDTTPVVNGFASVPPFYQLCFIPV
Cytochrome P450 3A4 (Homo sapiens), sequence (P08684 whole entry, looked up): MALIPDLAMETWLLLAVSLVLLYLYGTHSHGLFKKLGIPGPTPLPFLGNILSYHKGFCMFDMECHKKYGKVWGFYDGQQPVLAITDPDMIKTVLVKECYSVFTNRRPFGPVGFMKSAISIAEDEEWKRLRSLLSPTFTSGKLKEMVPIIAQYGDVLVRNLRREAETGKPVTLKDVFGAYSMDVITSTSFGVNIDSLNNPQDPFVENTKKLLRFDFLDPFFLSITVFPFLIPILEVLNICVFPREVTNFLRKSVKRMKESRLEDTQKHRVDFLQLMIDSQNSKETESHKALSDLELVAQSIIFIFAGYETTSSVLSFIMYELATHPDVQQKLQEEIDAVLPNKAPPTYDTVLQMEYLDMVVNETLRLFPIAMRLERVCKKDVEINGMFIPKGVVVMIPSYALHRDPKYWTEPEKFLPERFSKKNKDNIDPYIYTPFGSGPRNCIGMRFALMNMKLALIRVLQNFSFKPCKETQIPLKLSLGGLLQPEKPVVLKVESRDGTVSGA

For `CC1=CC(=O)CC(C)(C)C1/C=C/C(C)O[C@@H]1O[C@H](CO)[C@@H](O)[C@H](O)[C@H]1O[C@@H]1OC[C@](O)(CO)[C@H]1O` (stereo partly drawn), the Potency [1] was “inactive” and the Potency [2] was “inactive”.

With `CC(=O)N[C@@H](C(=O)O[C@H]1CCC(C)(C)[C@@H]2CCC3=C(COC3=O)[C@@]12C)C(C)C` the Potency [1] was “inactive” and the Potency [2] was “inactive”.

With `CC(=O)N[C@H]1[C@H](O[C@H]2CC[C@@]3(C)C(CC[C@]4(C)C3CC=C3C5CC(C)(C)CC[C@]5(C(=O)O)[C@H](O)C[C@]34C)C2(C)C)O[C@H](CO[C@@H]2OC[C@H](O)[C@H](O)[C@H]2O[C@@H]2OC[C@@H](O)[C@H](O)[C@H]2O)[C@@H](O)[C@@H]1O` (stereo partly drawn) the Potency [1] was “inactive” and the activity change, negative = viability loss [2] was -10% [at 9.23 µM].

In the case of `COC(=O)C12CCC(C)C(C)C1C1=CCC3C4(C)CCC(OC(C)=O)C(C)(C)C4CCC3(C)C1(C)CC2` (stereo not drawn), the Potency [1] is reported as “inactive” and the Potency [2] is reported as “inactive”.

With `C[C@H](NC(=O)CCc1nc2ccccc2c(=O)[nH]1)c1ccccc1` the Potency [1] was “inactive” and the Potency [2] was “inactive”.

For `COc1ccc(/C=C/C(=O)O[C@@H]2[C@@H](O)[C@@H](O)[C@H](O[C@@H]3C=C(CO)[C@H]4[C@H](O[C@@H]5O[C@H](CO)[C@@H](O)[C@H](O)[C@H]5O)OC=C[C@H]43)O[C@H]2C)cc1O`, the Potency [1] was “inactive” and the Potency [2] was “inactive”.

With `CC(C)=CCC[C@](C)(O)[C@H]1CC[C@]2(C)[C@@H]1[C@H](O)CC1[C@@]3(C)CC[C@H](O)C(C)(C)[C@@H]3[C@@H](O[C@@H]3O[C@H](CO)[C@@H](O)[C@H](O)[C@H]3O[C@@H]3O[C@H](CO)[C@@H](O)[C@H](O)[C@H]3O)C[C@]12C` (stereo partly drawn) the Potency [1] was “inactive” and the Potency [2] was “inactive”.

In the case of `CC(=O)CC1CCC(C(C)C(=O)OCC(O)CO)O1` (stereo not drawn), the Potency [1] is reported as “inactive” and the Potency [2] is reported as “inactive”.

With `Cc1cc(C(=O)Nc2cccc(C(=O)Nc3cccc(C(F)(F)F)c3)c2)on1` the Potency [1] was “inactive” and the Potency [2] was “inactive”.

For `CC1(C)CCC2(C(=O)OC3OC(CO)C(O)C(O)C3O)CCC3(C)C(=CCC4C5(C)CCC(OC6OC(C(=O)O)C(OC7OC(CO)C(O)C(O)C7O)C(OC7OC(CO)C(O)C(O)C7O)C6O)C(C)(C)C5CCC43C)C2C1` (stereo not drawn), the Potency [1] was “inactive” and the activity change, negative = viability loss [2] was -4.92% [at 9.23 µM].

In the case of `CC(O)(CC(=O)O)CC(=O)OCc1ccc(O[C@@H]2O[C@H](CO)[C@@H](O)[C@H](O)[C@H]2O)cc1` (stereo partly drawn), the Potency [1] is reported as “inactive” and the Potency [2] is reported as “inactive”.

For `CC(O)/C=C/C1OC(=O)CC1Nc1ccc(C(=O)O)cc1` (stereo not drawn), the Potency [1] was “inactive” and the Potency [2] was “inactive”.

For `Cc1cc(-c2cc(O)ccc2Cl)cc2nnc(Nc3ccc(OCCN4CCCC4)cc3)nc12`, the Potency [3] was 16.9 µM (active), the Potency [4] was 12 µM (active) and the Potency [2] was 3.25 µM (active).

With `CC1CC(O)C2(OC1=O)OC1C(O)C3C4CCC5CC(OC6OC(CO)C(O)C(O)C6OC6OC(C)C(O)C(O)C6O)CCC5(C)C4CCC3(C)C1C2C` (stereo not drawn) the Potency [1] was “inactive” and the Potency [2] was “inactive”.

With `CC12CCC(OC3OC(CO)C(O)C(OC4OC(CO)C(O)C(O)C4O)C3O)CC1CCC1C2CCC2(C)/C(=C3/COC(=O)C3)CCC12O` (stereo not drawn) the Potency [1] was “inactive” and the Potency [2] was “inactive”.

For `Cc1cccc(C)c1-n1c(=O)c2cnc(Nc3ccc(N4CCN(C)CC4)cc3)nc2n2c3ccccc3nc12`, the Potency [3] was “inactive” and the Potency [2] was 0.205 µM (active).

For `C=CC(C)(O)C(O)CC1C(C)(O)C(O)C(O)C2C(C)(C)CCCC21C` (stereo not drawn), the Potency [1] was “inactive” and the Potency [2] was “inactive”.

With `C=CC(=O)Nc1cccc(Nc2nc(Nc3ccc(N4CCN(C(C)=O)CC4)cc3OC)ncc2C(F)(F)F)c1` the Potency [3] was “inactive” and the Potency [2] was 3.65 µM (active) and 4.17 µM (active).

In the case of `CC1=CC2/C=C(\C)CC[C@@H](O)[C@@H](O)[C@@H]3O[C@@H]3C(=O)[C@]23C(=O)N[C@@H](CC(C)C)[C@@H]3[C@@H]1C` (stereo partly drawn), the Potency [1] is reported as “inactive” and the Potency [2] is reported as “inactive”.

In the case of `O=C1NC(Cc2ccccc2)C(=O)N2CCCC12` (stereo not drawn), the Potency [1] is reported as “inactive” and the Potency [2] is reported as “inactive”.

In the case of `COC(=O)CCC(=O)OC[C@]1(C)CCC[C@@]2(C)C3CC[C@]4(C)C=CC3(CCC12)C4` (stereo partly drawn), the Potency [1] is reported as “inactive” and the Potency [2] is reported as “inactive”.

In the case of `COC(=O)C1(C)c2[nH]c3ccccc3c2CCN1C(=O)CCl` (stereo not drawn), the Potency [1] is reported as “inactive” and the Potency [2] is reported as 2.58 µM (active).

In the case of `CC1(C)C[C@H](O)C[C@@]2(C)OC(=O)C=C12`, the Potency [1] is reported as “inactive” and the Potency [2] is reported as “inactive”.

For `CN1CCN(C2CCC(n3cc(-c4ccc(Oc5ccccc5)cc4)c4c(N)ncnc43)CC2)CC1` (stereo not drawn), the Potency [3] was 12 µM (active), the Potency [5] was “inactive” and the Potency [4] was “inactive”. The Potency [2] was 20.5 nM (active) and 74.2 nM (active).

With `C=C1CCC[C@]2(C)CC[C@@H](C(=C)C(=O)O)[C@H](O)[C@@H]12` the Potency [1] was “inactive” and the Potency [2] was “inactive”.
